In PubChem BioAssay (NCATS) one finds Potency and activity (max response) data, which are given here for 42 molecules.

A short description of assay [1]: Viability qHTS for spleen associated tyrosine kinase inhibitor (SYKi) naive MV4-11 cells (AID 1963823). Also: nearly all actives have a fitted effect of over 40% in size. Conditions: MV4-11 AML viability, CellTiter-Glo luminescence, 72 h; series mostly up to 45 µM. Put shortly:
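qHTS, SYK inhibitor-naive MV4-11; 500 cells/well; 72 hr compound exposure, 37 C; CellTiter-Glo added, 10 min RT; luminescence read.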
A general note: qHTS replaces the single test concentration by a dilution series.

Assay [2] is described as follows: Viability qHTS for spleen associated tyrosine kinase inhibitor (SYKi) drug resistant MV4-11 cells (AID 1963824). Also: nearly all actives have a fitted effect of over 35% in size. The note with it: SYKi-resistant MV4-11 viability, CellTiter-Glo, 72 h; series mostly up to 45 µM. A digest of the protocol:
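SYK inhibitor-resistant MV4-11 AML cells, 500 per well, added to predispensed compounds and incubated 72 hr at 37 C, 5% CO2. Viability measured by CellTiter-Glo luminescence after 10 min at room temperature.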

A short description of assay [3]: Cellular viability qHTS for adrenocortical cancer (ACC) cell line NCI-H295R (AID 1963990). Also: nearly all actives have a fitted effect of over 60% in size. The note with it: CellTiter-Glo ATP luminescence, 48 h; series mostly up to 46.1 µM. A digest of the protocol: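 CellTiter-Glo ATP luminescence, read 48 h after compound addition, measured viability of NCI-H295R adrenocortical cells grown serum-free with ITS. Final concentrations spanned up to 46 uM. Data normalized to DMSO and doxorubicin, fitted for IC50 and maximal response.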

The nature of assay [4]: Cellular viability qHTS for adrenocortical cancer (ACC) cell line SW-13 (AID 1963989). Also: nearly all actives have a fitted effect of over 65% in size.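 As to activity (max response): cells grown in serum-free medium with ITS supplement; % is scaled to controls: 0 for no effect and ±100 for the full control effect.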 Conditions: SW-13 ACC cells viability, CellTiter-Glo, 48 h; activity (max response): stronger effect = lower value. Put shortly: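 Viability was read as CellTiter-Glo luminescence after 48 h compound treatment (up to 46 uM final) of SW-13 cells grown serum-free; titration curves were fit with a four-parameter logistic model to give IC50 and efficacy.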

Several values for one entry are separate records, joined by “and”; a condition that tells them apart may be missing. Equal values may be shown once. Records with an inconclusive call do not appear. A number with no mark means an inactive call. Activity calls are given as the source filed them. Calls follow the shape of the dose curve; as a rule, active = well fitted curve in the direction sought with a large enough effect; inconclusive = small, poorly fitted or top-dose-only effect, or another doubt; inactive = no such curve, though single readings can be large; an effect the other way counts as inactive or inconclusive.
Potency is read from the fitted curve at half-maximal effect.

`CN1CCCC(CC2c3ccccc3Sc3ccccc32)C1` (centres undefined): the Potency in assay [1] was 18.8 µM (active); in assay [2], 16.8 µM (active); in assay [3], 18.4 µM (active).

Regarding `CCC(C(=O)OCCOCCN(CC)CC)c1ccccc1` (centres undefined), the Potency entry in assay [1], in assay [2] and in assay [3] was “inactive” in each case. Moreover, the activity (max response) in assay [4] was -6.83%.

Regarding `CNCc1ccc(-c2cc(-c3nc(-c4ccc(S(=O)(=O)C(C)C)cc4)cnc3N)on2)cc1`, the Potency was 0.259 µM (active) in assay [1], 0.326 µM (active) in assay [2], 3.98 µM (active) in assay [4] and 0.316 µM (active) in assay [3].

As to `CCC1CCCCN1C(=O)n1ncc(C(O)(c2ccccc2)c2ccccc2)n1` (centres undefined), the Potency in assay [1] is 11.8 µM (active); in assay [2] it was 5.25 µM (active); in assay [4] it was 15.8 µM (active); in assay [3], 28.2 µM (active).

Consider `Cc1ccc(S(=O)(=O)Nc2cc(-c3ccc(C#N)s3)ccc2C)cc1`, for which the figures for the Potency in assay [1], in assay [2] and in assay [3] were 0.0295 µM (active), 0.0332 µM (active) and 0.0316 µM (active), respectively.

For the molecule `O=C(NO)c1cnc(N2C[C@H]3C[C@@H]2CN3c2cc(C(F)(F)F)ccn2)nc1`, the Potency is 2.35 µM (active) in assay [1], 2.35 µM (active) in assay [2], 10 µM (active) in assay [4] and 2.82 µM (active) in assay [3].

On to `CN1CCN(C(=O)c2ccc(-c3ccc4c(C=O)c(O)ccc4c3)s2)CC1`, for which the Potency in assay [1] is 16.6 µM (active); in assay [2], 14.8 µM (active). Also, in assay [4], the activity (max response) is 9.42%. Moreover, the Potency entry in assay [3] was “inactive”.

For the molecule `NC(=O)/C(=C/n1cnc(-c2cc(C(F)(F)F)cc(C(F)(F)F)c2)n1)c1cncnc1`, the Potency in assay [1] is 0.132 µM (active); in assay [2], 0.235 µM (active); in assay [4] it was 3.98 µM (active); in assay [3] it was 3.16 µM (active).

With `CCCCN1C[C@H](O)[C@@H](O)[C@H](O)[C@H]1CO`, the Potency result in assay [1], in assay [2] and in assay [3] was “inactive” in each case.

For `CCNC(=O)Nc1ccc(-c2nc3c(c(N4CCOC[C@@H]4C)n2)CCN(C2COC2)C3)cc1`, the Potency in assay [1] is 0.934 µM (active); in assay [2], 1.86 µM (active); in assay [3] it was 3.55 µM (active).

For the molecule `C=CC(=O)Nc1cccc(C)c1Nc1ncc2cc(-c3c(Cl)c(OC)cc(OC)c3Cl)ccc2n1`, the Potency is 1.03 µM (active) in assay [1], 1.46 µM (active) in assay [2] and 3.55 µM (active) in assay [3].

On to `CCOc1cc2ncc(C#N)c(Nc3ccc(OCc4ccccn4)c(Cl)c3)c2cc1NC(=O)/C=C/CN(C)C`, for which the Potency is 126 nM (active) and 525 nM (active) in assay [1]; 224 nM (active) and 525 nM (active) in assay [2]; 2 µM (active) in assay [3].

On to `Cn1cc(-c2ccc(S(=O)(=O)n3ccc(/C=C/C(=O)Nc4ccccc4N)c3)cc2)cn1`, for which the Potency in assay [1] was 651 nM (active) and 934 nM (active); in assay [2] it was 580 nM (active) and 742 nM (active); in assay [4] it was 0.794 µM (active); in assay [3] it was 0.891 µM (active).

Turning to `C[C@@H]1C[C@H](N)C[C@H](c2ccncc2NC(=O)c2ccc(F)c(-c3c(F)cccc3F)n2)C1`, the Potency is 1.18 µM (active) in assay [1], 2.63 µM (active) in assay [2] and 28.2 µM (active) in assay [3].

As for `CCOCCOC(=O)/C=C/c1ccc(OC)cc1`, the Potency result in assay [1], in assay [2] and in assay [3] was “inactive” throughout. Moreover, the activity (max response) in assay [4] was -3.52%.

For `CCC[C@H](NC(=O)/C(C#N)=C/c1cccc(Br)n1)c1ccccc1`, the figures for the Potency in assay [1], in assay [2] and in assay [3] were 2.09 µM (active), 2.35 µM (active) and 12.6 µM (active), respectively.

On to `CC(C)[N+](C)(C)CC(O)COc1cccc2ccccc12` (centres undefined), for which the Potency entry in assay [1], in assay [2] and in assay [3] was “inactive” throughout.

Regarding `CC(/C=C/C(=O)NO)=C\[C@@H](C)C(=O)c1ccc(N(C)C)cc1`, the Potency was 326 nM (active) and 296 nM (active) in assay [1]; 259 nM (active) and 332 nM (active) in assay [2]; 3.98 µM (active) in assay [3].

With `COc1ccc(S(=O)(=O)N[C@@H](CNc2nc(C)nc(N3CCC(c4ccc5c(n4)NCCC5)CC3)c2C)C(=O)O)cc1`, the Potency entry in assay [1], in assay [2] and in assay [3] was “inactive” throughout.

For `Cc1nc(-c2cccnc2)sc1C(=O)Nc1ccccc1-c1cn2c(CN3CCOCC3)csc2n1`, the Potency entry in assay [1], in assay [2] and in assay [3] was “inactive” throughout.

For `COc1ccc2cc(OCC3(C(=O)O)CN(C(=O)c4ccc(F)cc4)C3)ccc2c1`, the Potency entry in assay [1], in assay [2] and in assay [3] was “inactive” throughout.

As for `CC(C)Cc1ccc([C@@H](C)C(=O)NS(C)(=O)=O)cc1`, the Potency entry in assay [1], in assay [2] and in assay [3] was “inactive” throughout. In addition, the activity (max response) in assay [4] is 5.6%.

As for `CCN(CC)CCNc1ccc(C)c2sc3ccccc3c(=O)c12`, the Potency in assay [1] was 5.25 µM (active); in assay [2], 7.42 µM (active); in assay [4], 25.1 µM (active); in assay [3], 15.8 µM (active).

As to `Cc1ccc(C(=O)Nc2ccc(CN3CCN(C)CC3)c(C(F)(F)F)c2)cc1C#Cc1cnc2[nH]ncc2c1`, the Potency result in assay [1] and in assay [2] was “inactive” each time. Further, the Potency in assay [3] is 5.01 µM (active).

Turning to `CC(=O)[C@]1(O)Cc2c(O)c3c(c(O)c2[C@@H](O[C@H]2C[C@H](N)[C@H](O)[C@H](C)O2)C1)C(=O)c1ccccc1C3=O`, the Potency was 0.075 µM (active) in assay [1]; 119 nM (active) and 83.3 nM (active) in assay [2]; 46.1 nM (active) and 2 µM (active) in assay [4]; 1.84 µM (active) and 2.24 µM (active) in assay [3].

Consider `CCCCOc1ccc(C(=O)CCN2CCCCC2)cc1`, for which the values for the Potency in assay [1], in assay [2] and in assay [3] were 21.1 µM (active), 16.8 µM (active) and 8.2 µM (active), respectively.

Consider `C[N+](C)(C)CCOC(N)=O`, for which the Potency result in assay [1], in assay [2] and in assay [3] was “inactive” in each case.

With `O=C(Nc1ccc2[nH]nc(-c3ccncc3)c2c1)[C@@H]1CCN(CC(=O)N2CCN(c3ccc(-c4ncccn4)cc3)CC2)C1`, the Potency in assay [1] was 25.9 nM (active) and 525 nM (active); in assay [2], 23.1 nM (active) and 468 nM (active). Besides, the Potency entry in assay [3] is “inactive”.

Consider `OC(c1ccc(-c2ccc(CN3CCN(Cc4ccncc4)CC3)cc2)c(F)c1)(C(F)(F)F)C(F)(F)F`, for which the Potency in assay [1] is 4.17 µM (active); in assay [2] it was 5.9 µM (active). Further, the Potency result in assay [3] was “inactive”.

Regarding `COC(=O)C1=C(C)NC(C)=C(C(=O)OC)C1c1ccccc1[N+](=O)[O-]`, the Potency in assay [1] is 13.3 µM (active); in assay [2] it was 11.9 µM (active); in assay [3], 9.2 µM (active).

Take `COc1cc(C=C2CCC/C(=C\c3ccc(O)c(OC)c3)C2=O)ccc1O`: the Potency is 3.76 µM (active) in assay [1], 3.35 µM (active) in assay [2], 4.61 µM (active) in assay [4] and 7.31 µM (active) in assay [3].

Regarding `COC(=O)C1=C(C)NC(C)=C(C(=O)OCC(C)C)C1c1ccccc1[N+](=O)[O-]` (centres undefined), the Potency in assay [1] was 10.6 µM (active); in assay [2], 10.6 µM (active); in assay [3], 16.4 µM (active).

As to `CCNC(=O)C#Cc1ccc2c(C(=Nc3ccc(CN(C)C)cc3)c3ccccc3)c(O)[nH]c2c1`, the results for the Potency in assay [1], in assay [2] and in assay [3] were 0.0126 µM (active), 0.0317 µM (active) and 2.85 µM (active), respectively.

Regarding `CCOC(=O)c1cnc2c(cnn2CC)c1NN=C(C)C`, the Potency result in assay [1], in assay [2] and in assay [3] was “inactive” in each case.

`C=CC(=O)N1CCC(Oc2cc3c(Nc4ccc(Cl)c(Cl)c4F)ncnc3cc2OC)CC1`: the results for the Potency in assay [1], in assay [2] and in assay [3] were 1.03 µM (active), 4.68 µM (active) and 25.1 µM (active), respectively.

As for `O=C(Nc1ncc(SCCN2CCCC2)s1)[C@]1(c2ccc(S(=O)(=O)C3CC3)cc2)C[C@H]1C1CCCCC1`, the Potency in assay [1] is 7.42 µM (active); in assay [2] it was 8.33 µM (active); in assay [3], 7.08 µM (active).

As for `COc1cc(C(=S)N2CCOCC2)ccc1O`, the Potency result in assay [1], in assay [2] and in assay [3] was “inactive” each time. In addition, in assay [4], the activity (max response) was -19.3%.

Consider `Cc1nnc(C[C@@H]2C=C(c3ccc(Cl)cc3)c3ccccc3-n3c(C)nnc32)o1`, for which the Potency is 0.235 µM (active) in assay [1], 0.296 µM (active) in assay [2] and 6.31 µM (active) in assay [3].

As to `CN(C)/C(N)=N/C(=N)N`, the Potency entry in assay [1], in assay [2] and in assay [3] was “inactive” in each case.

Turning to `CCCCCCCCCCCC[N+](C)(C)Cc1ccccc1`, the Potency was 6.68 µM (active) in assay [1], 9.44 µM (active) in assay [2] and 29.1 µM (active) in assay [3].

Take `Cc1cc(C(C)(C)C)c(O)c(C(C)(C)C)c1`: the Potency entry in assay [1] and in assay [2] was “inactive” in each case. Moreover, in assay [3], the Potency is 25.9 µM (active).

Consider `CNc1ncc2cc(-c3cc(NC(=O)NCCC(C)(C)C)c(F)cc3C)c(C)nc2n1`, for which the Potency was 0.103 µM (active) in assay [1], 0.164 µM (active) in assay [2] and 17.8 µM (active) in assay [3].
